Structures are written as SMILES.

In assay [1] the test system is JAK3(JH1domain-catalytic).
The next assay concerns T1, JNK2.
T1 construct: gene MAPK9

The next assay relates to T2, JNK3.
T2 construct: gene MAPK10

The subject of a further assay is T3, MEK4.
T3 construct: gene MAP2K4

In the next assay the test system is T4, LZK.
T4 construct: gene MAP3K13

In assay [2] the test system is JAK2(JH1domain-catalytic).
Another assay relates to T5, LOK.
T5 construct: gene STK10

The test system of the next assay is T6, MEK2.
T6 construct: gene MAP2K2
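Further: kd values determined as follow-up on hits from a single-replicate KINOMEscan panel screen.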

Usually Kd stands for the concentration at which binding is half-saturated. High values mean weaker binding, low ones tighter binding. On to `COc1ccc(-c2coc3ccc(-c4nnc(C)o4)cc23)cc1`, for which the Kd in the assay with MARK1 and with MARK4 was more than 10000 nM each time.

In the assay on MARK1, `O=c1cc(N2CCOCC2)nc2n(Cc3ccccc3F)ccn12` [GSK2297428] registered a Kd of more than 10000 nM.

As for `COc1cccc(C2=C(Nc3cc(Cl)c(O)c(Cl)c3)C(=O)NC2=O)c1` [SB-390767], the Kd in [1] is 120 nM; in the assay on LTK it was more than 10000 nM.

For `COc1cccc(NC(=O)Nc2ccc(C)c(-c3ccc(C(=O)Nc4ccncc4)cc3)c2)c1` [GSK1398474], the Kd was 73 nM with KIT, 4400 nM in the assay on LYN, more than 10000 nM in the assay with MAK and more than 10000 nM with MARK1.

Turning to `Cc1ccccc1Cn1ccn2c(=O)cc(N3CCOCC3)nc12` [GSK2269905], the Kd with MARK1 and in the assay on MARK4 was more than 10000 nM in each case.

Regarding `Cc1ccc(NC(=O)Nc2ccccc2F)cc1-c1ccc(C(=O)Nc2ccncc2)cc1` [GSK1398477], the Kd with KIT was 450 nM.

Turning to `Fc1ccc(-c2nc[nH]c2-c2ccncc2)cc1` [SB-217360], the Kd came out at 85 nM with JNK2 and 11 nM in the assay on JNK3.

Consider `Fc1ccc(-c2nc3n(c2-c2ccncc2)CCS3)cc1` [GI98581], for which the Kd amounted to 270 nM with JNK2 and 57 nM in the assay on JNK3.

As to `O=C(Nc1n[nH]c2nc(-c3cccs3)c(Br)cc12)C1CC1` [SB-735297], in the assay on MEK4, the Kd was more than 10000 nM.

`Nc1nccc(-c2c(-c3ccc(F)cc3)ncn2C2CCN(Cc3ccccc3)CC2)n1` [SB-219980]: the Kd in the assay on JNK2 was 43 nM; in the assay with JNK3, 31 nM.

Regarding `Cc1ccc(NC(=O)Nc2ccc(Cl)cc2)cc1-c1ccc(C(=O)Nc2ccncc2)cc1` [GSK1398472], binding in the assay with KIT was characterised by a dissociation constant (Kd) of 140 nM.

With `CC(=O)c1c(C)c2cnc(Nc3ccc(N4CCNCC4)cn3)nc2n(C2CCCC2)c1=O`, the dissociation constant (Kd) with LIMK2 and in the assay with LZK was more than 10000 nM throughout.

Turning to `COc1ccc(Nc2nccc(N3CCC(NC(=O)C(C)c4ccc(Cl)cc4)CC3)n2)cc1` (centres unmarked) [GSK1379812], the Kd with LATS2 is more than 10000 nM.

Regarding `COc1ccc(Nc2nccc(N3CCC(NC(=O)c4cc5ccccc5s4)C3)n2)cc1` (centres unmarked) [GSK1379738], the Kd in assay [2] is 1800 nM; in the assay with MAK, more than 10000 nM.

Molecule `Nc1cccc(-c2ccc3c(N)n[nH]c3c2)n1` [GSK2192730] had a Kd in assay [2] of more than 10000 nM.

Take `CCn1c(-c2c(N)noc2C)nc2cnccc21` [SB-737856]: the Kd in the assay on LIMK2 is more than 10000 nM.

In [2], `Cn1cncc1C(=O)NC1CCN(c2ccnc(Nc3ccc(F)cc3)n2)C1` (centres unmarked) [GSK1379717] showed a Kd of 1500 nM.

For `CNCc1ccc2nc(NC(=O)c3ccc(C(C)(C)C)cc3)cn2c1`, the affinity in the assay on MAP3K15, expressed as Kd, was 3800 nM.

Consider `CCCCc1nn2ncccc2c1-c1ccnc(NC2CC2)n1` [GW684374], for which the Kd in the assay with JNK2 was 1300 nM; with JNK3, 740 nM.

In assay [2], `COc1ccc2cc(-c3nc(-c4ccccc4C(C)C)[nH]c3-c3ccncc3)ccc2c1` [SB-660566] yielded a Kd of more than 10000 nM.

Molecule `Cc1ccc(NC(=O)Nc2ccc(Cl)c(C(F)(F)F)c2)cc1-c1ccc(C(=O)Nc2ccncc2)cc1` [GSK1398470] registered a Kd in the assay with KIT of 560 nM.

In the case of `CS(=O)(=O)Cc1ccc(Nc2nccc(-c3c(-c4cccc(NC(=O)C5CCCCC5)c4)nn4ncccc34)n2)cc1` [GSK350559], the Kd in the assay on KIT was 110 nM; in the assay on LOK, 360 nM.

For the molecule `CCc1ccc(-c2ccc3c(c2)-c2n[nH]cc2S(=O)(=O)N3C)cc1`, in the assay with MEK2, the Kd is more than 10000 nM.

In the assay with LATS1, `Cc1c(Cn2c(C)c(C)n3c(=O)cc(N4CCOCC4)nc23)cccc1C(F)(F)F` [GSK2328680] had a dissociation constant (Kd) of more than 10000 nM.

In the assay on MARK1, `c1ccc(-c2ccnc3[nH]ccc23)cc1` [SB-693578] displayed a Kd of more than 10000 nM.

For `Cc1ccc(NC(=O)c2ccc(Cl)cc2)cc1-c1ccc(C(=O)Nc2ccncc2)cc1` [GSK1398467], the values for the Kd with KIT, with LRRK2 and in the assay with MARK2 were 170 nM, more than 10000 nM and more than 10000 nM, respectively.

Molecule `Cc1cnc(N)c(/C=C/c2cncc(C(=O)NCCc3ccc(Cl)cc3Cl)c2)c1.Cl` [GSK190937] yielded a Kd with KIT of 150 nM.

On to `CNC(=O)c1ccc(C)c(-n2c(C)cc(OCc3ccc(F)cc3F)c(Br)c2=O)c1`, for which the Kd with JNK2 and in the assay on JNK3 was more than 10000 nM each time.

Consider `Cc1ccc(NC(=O)Nc2ccccc2)cc1-c1ccc(C(=O)Nc2ccncc2)cc1` [GSK1398471], for which the Kd in the assay with KIT worked out at 140 nM.

Turning to `Fc1ccc(-c2nn3cccc(F)c3c2-c2ccncc2)cc1` [GW475620], the Kd came out at 230 nM with JNK2 and 58 nM with JNK3.

These data come from publication PMC5540273 (PLoS ONE, 2017).
